Measured values taken from publication PMC7862700, “An all-to-all approach to the identification of sequence-specific readers for epigenetic DNA modifications on cytosine”.

What was measured:
Assay in all cases: DAPPL (digital affinity profiling via proximity ligation, sequencing); 10 mM Tris-HCl pH 7.5, 50 mM NaCl, 1 mM DTT, 4% glycerol, room temperature, 30 min; GST-TFs on glutathione beads, 16-mer random dsDNA library, 0.1% formaldehyde crosslink after washing; high values mean tight binding
Conditions in all cases: protein: recombinant; tags: N-terminal GST; dsDNA, one strand shown
FEV = target: T1, FEV (Homo sapiens, UniProt Q99581 1-238)
T1 sequence: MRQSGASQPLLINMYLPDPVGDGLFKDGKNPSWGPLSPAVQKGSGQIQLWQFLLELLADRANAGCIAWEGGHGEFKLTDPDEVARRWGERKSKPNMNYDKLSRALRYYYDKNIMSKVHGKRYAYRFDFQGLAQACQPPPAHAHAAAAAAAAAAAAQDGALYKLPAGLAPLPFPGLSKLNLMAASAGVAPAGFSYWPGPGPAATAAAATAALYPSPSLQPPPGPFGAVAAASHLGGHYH
Outline: (§1)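 Yeast served to express human transcription factors as GST fusions, which were then captured on glutathione beads and labelled with DNA barcodes. Pooled with a tag-only sample, they were incubated with 200 nmole of a 16-mer random double-stranded DNA library for 30 min at room temperature in Tris/NaCl/DTT/glycerol buffer, washed, crosslinked with 0.1% formaldehyde, ligated by proximity, amplified by PCR and sequenced. Dividing each hexamer's read frequency for a factor by its frequency for the tag-only sample gives the binding signal.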

ETV5 = ETV5 (Homo sapiens, UniProt P41161 1-510)
Outline: as §1

SPIC = target: T2, SPIC (Homo sapiens, UniProt Q8N5J4 1-248)
T2 sequence: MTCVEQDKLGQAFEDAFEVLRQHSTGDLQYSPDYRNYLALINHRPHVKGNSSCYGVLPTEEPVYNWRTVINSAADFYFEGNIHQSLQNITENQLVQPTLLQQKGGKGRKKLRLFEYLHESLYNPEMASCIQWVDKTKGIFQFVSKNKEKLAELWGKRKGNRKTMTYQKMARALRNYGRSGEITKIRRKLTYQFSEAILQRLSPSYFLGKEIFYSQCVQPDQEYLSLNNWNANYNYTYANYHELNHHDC
Outline: as §1

ELF4 = ELF4 (Homo sapiens, UniProt Q99607 1-663)
Outline: as §1

ELK4 = target: T3, ELK4 (Homo sapiens, UniProt P28324-2 1-405)
T3 sequence: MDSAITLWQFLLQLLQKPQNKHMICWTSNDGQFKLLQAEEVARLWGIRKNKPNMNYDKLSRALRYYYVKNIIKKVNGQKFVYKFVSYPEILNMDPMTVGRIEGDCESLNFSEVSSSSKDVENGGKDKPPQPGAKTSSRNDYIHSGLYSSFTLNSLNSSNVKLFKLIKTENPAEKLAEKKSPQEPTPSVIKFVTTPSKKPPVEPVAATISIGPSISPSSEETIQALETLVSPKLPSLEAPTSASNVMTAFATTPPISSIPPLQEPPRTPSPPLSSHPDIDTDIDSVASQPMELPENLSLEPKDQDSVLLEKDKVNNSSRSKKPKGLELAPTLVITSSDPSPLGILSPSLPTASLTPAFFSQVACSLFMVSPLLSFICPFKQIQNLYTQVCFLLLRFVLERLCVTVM
Outline: as §1

ELF3 = target: T4, ELF3 (Homo sapiens, UniProt P78545 1-371)
T4 sequence: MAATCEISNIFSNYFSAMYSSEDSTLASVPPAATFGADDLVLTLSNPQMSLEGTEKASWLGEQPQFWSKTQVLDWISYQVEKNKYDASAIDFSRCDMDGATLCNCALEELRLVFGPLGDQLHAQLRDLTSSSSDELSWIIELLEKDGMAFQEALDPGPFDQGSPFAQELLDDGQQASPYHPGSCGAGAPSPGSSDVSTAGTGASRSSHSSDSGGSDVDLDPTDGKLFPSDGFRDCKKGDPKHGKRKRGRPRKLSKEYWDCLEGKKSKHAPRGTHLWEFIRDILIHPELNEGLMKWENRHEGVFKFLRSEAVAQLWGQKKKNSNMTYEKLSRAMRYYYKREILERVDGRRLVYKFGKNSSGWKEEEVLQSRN
Outline: as §1

ETV1 = ETV1 (Homo sapiens, UniProt P50549 1-477)
Outline: as §1

ERF = target: T5, ERF (Homo sapiens, UniProt P50548 1-548)
T5 sequence: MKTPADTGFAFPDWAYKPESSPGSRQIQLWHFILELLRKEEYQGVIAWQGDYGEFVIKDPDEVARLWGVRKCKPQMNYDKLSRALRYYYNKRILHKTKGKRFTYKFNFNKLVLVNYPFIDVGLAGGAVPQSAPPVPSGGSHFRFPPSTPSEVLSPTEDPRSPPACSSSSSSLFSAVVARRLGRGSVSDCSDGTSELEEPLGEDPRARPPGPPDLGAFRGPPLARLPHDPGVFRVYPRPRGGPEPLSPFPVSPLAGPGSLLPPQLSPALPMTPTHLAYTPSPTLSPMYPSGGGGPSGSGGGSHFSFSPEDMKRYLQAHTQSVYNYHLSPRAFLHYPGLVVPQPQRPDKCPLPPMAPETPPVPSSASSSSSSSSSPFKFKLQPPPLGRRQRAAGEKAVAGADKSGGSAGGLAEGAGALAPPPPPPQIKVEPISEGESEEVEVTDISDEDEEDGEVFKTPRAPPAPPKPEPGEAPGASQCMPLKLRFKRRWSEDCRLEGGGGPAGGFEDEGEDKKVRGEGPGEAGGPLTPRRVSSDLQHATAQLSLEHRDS
Outline: as §1

ETV3L = target: T6, ETV3L (Homo sapiens, UniProt Q6ZN32 1-361)
T6 sequence: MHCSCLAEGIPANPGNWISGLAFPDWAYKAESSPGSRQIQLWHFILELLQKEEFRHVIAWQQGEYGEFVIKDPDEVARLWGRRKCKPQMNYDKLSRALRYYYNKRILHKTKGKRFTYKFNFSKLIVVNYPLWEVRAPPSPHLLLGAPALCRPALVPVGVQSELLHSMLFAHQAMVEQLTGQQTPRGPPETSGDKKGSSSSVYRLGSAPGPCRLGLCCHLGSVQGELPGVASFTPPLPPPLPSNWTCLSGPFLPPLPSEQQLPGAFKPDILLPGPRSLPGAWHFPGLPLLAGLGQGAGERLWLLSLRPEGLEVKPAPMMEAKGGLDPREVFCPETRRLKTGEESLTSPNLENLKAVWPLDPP
Outline: as §1

ETS2 = target: T7, ETS2 (Homo sapiens, UniProt P15036 1-469)
T7 sequence: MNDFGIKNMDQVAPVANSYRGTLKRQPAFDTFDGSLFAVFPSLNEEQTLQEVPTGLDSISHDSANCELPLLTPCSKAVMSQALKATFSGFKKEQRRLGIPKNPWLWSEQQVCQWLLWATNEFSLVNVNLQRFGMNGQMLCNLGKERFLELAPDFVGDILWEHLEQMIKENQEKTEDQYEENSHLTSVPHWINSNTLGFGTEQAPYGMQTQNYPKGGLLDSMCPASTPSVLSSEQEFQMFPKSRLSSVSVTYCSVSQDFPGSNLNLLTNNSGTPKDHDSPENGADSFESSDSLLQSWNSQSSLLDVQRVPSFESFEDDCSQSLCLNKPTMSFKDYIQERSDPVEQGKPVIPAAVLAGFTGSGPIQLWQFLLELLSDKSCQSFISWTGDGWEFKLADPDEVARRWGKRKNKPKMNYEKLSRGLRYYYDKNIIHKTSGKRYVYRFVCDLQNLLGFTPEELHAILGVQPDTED
Outline: as §1

SPDEF = target: T8, SPDEF (Homo sapiens, UniProt O95238 1-335)
T8 sequence: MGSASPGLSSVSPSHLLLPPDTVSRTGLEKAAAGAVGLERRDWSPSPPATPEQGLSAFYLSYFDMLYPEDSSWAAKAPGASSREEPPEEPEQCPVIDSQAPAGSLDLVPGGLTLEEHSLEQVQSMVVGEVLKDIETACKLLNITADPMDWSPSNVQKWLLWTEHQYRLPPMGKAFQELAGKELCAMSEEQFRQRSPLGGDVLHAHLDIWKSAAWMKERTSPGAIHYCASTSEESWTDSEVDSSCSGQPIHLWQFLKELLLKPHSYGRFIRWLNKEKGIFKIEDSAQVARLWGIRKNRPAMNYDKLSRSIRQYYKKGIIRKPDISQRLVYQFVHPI
Outline: as §1

ETV7 = target: T9, ETV7 (Homo sapiens, UniProt Q9Y603 1-341)
T9 sequence: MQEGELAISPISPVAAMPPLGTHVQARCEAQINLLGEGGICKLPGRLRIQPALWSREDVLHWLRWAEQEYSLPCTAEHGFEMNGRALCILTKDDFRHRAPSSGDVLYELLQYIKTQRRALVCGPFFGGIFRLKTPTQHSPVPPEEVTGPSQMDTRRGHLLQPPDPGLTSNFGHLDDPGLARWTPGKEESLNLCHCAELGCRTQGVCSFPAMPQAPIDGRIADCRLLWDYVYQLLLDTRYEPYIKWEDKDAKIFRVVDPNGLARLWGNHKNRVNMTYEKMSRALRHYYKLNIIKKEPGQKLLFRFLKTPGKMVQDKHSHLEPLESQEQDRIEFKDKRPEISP
Outline: as §1

ELF5 = target: T10, ELF5 (Homo sapiens, UniProt Q9UKW6-2 1-255)
T10 sequence: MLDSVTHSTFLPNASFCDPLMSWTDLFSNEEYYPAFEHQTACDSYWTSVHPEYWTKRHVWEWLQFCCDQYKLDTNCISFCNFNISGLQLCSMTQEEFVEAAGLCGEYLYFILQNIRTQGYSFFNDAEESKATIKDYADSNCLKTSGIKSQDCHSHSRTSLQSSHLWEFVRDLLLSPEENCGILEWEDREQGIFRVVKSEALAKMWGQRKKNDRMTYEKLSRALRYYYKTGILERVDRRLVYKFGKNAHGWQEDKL
Outline: as §1

ETV3 = target: T11, ETV3 (Homo sapiens, UniProt P41162-2 1-143)
T11 sequence: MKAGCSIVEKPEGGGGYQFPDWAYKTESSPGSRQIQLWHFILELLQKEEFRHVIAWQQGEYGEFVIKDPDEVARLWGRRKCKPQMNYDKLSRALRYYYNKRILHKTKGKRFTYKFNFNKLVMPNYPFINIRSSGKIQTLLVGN
Outline: as §1

ETV6 = ETV6 (Homo sapiens, UniProt P41212 1-452)
Outline: as §1

CRX = CRX (Homo sapiens, UniProt O43186 1-299)
Outline: as §1

ELF4, sequence (Q99607 whole entry): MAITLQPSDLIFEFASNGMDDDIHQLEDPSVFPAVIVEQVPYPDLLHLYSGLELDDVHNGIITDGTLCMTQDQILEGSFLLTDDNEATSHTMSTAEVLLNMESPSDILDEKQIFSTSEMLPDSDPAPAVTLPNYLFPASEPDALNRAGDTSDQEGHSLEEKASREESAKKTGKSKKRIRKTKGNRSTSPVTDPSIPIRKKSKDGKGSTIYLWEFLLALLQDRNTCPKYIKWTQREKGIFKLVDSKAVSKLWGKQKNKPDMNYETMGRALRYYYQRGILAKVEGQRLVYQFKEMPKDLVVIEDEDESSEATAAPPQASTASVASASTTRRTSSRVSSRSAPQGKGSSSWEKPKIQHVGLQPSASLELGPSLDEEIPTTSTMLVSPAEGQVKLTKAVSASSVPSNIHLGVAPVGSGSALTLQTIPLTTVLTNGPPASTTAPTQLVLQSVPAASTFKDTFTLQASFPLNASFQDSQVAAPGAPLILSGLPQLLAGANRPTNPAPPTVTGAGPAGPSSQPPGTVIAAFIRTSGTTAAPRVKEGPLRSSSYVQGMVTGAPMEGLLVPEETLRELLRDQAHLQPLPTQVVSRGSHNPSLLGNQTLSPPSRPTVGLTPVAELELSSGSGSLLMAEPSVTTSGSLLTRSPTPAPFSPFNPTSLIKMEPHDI
ETV5, sequence (P41161 whole entry): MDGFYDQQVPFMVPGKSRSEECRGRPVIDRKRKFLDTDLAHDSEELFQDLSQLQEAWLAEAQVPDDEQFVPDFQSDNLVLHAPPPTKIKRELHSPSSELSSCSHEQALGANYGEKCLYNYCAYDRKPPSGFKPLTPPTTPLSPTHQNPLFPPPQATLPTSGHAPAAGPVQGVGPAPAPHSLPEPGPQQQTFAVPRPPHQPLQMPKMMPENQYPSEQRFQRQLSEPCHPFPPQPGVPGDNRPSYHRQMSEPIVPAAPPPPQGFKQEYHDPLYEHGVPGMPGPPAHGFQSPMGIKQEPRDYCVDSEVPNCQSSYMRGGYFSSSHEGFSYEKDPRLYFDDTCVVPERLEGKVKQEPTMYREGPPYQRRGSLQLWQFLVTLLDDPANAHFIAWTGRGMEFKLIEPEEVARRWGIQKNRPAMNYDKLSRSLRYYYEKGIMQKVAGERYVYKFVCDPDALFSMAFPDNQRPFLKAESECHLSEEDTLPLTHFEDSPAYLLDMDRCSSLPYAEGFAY
ETV6, sequence (P41212 whole entry): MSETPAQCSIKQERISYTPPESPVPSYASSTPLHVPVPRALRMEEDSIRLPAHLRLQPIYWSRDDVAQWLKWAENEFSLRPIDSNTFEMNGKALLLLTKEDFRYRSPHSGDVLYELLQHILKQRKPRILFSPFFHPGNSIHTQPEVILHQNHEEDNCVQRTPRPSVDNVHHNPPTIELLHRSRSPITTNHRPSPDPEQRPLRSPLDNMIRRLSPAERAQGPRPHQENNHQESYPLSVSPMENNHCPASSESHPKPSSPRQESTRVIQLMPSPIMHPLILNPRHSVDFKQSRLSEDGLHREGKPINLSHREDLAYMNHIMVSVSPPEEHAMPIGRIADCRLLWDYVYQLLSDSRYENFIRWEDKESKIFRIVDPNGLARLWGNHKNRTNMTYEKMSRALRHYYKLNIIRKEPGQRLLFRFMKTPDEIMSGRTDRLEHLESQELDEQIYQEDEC
ETV1, sequence (P50549 whole entry): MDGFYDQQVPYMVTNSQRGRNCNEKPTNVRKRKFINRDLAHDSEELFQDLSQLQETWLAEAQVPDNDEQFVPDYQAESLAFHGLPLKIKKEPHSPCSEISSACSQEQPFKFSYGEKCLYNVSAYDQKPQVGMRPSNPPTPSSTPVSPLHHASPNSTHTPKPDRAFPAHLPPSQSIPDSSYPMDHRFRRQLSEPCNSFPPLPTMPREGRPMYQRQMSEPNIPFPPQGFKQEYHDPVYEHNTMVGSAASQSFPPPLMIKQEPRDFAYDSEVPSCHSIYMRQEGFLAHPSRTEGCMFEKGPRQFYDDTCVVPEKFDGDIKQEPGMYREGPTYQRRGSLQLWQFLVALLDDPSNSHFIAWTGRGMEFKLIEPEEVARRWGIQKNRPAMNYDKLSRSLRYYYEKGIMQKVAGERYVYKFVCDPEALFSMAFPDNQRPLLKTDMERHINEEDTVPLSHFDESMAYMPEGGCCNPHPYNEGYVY
CRX, sequence (O43186 whole entry): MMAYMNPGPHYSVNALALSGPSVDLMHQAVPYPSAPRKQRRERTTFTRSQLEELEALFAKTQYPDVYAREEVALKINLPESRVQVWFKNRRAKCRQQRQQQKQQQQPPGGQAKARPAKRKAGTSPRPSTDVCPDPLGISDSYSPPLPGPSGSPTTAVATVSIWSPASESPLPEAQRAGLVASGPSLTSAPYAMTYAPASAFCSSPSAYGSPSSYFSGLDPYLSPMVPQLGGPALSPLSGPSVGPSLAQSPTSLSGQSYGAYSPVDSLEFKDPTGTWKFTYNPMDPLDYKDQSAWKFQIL

Row | Sequence | binding signal (FEV) | binding signal (ETV5) | binding signal (SPIC) | binding signal (ELF4) | binding signal (ELK4) | binding signal (ELF3) | binding signal (ETV1) | binding signal (ERF) | binding signal (ETV3L) | binding signal (ETS2) | binding signal (SPDEF) | binding signal (ETV7) | binding signal (ELF5) | binding signal (ETV3) | binding signal (ETV6) | binding signal (CRX)
1 | GTTACA | 1.18 fold enrichment (6-mer frequency, TF over GST control) | 1.16 fold enrichment (6-mer frequency, TF over GST control) | 1.14 fold enrichment (6-mer frequency, TF over GST control) | 1.11 fold enrichment (6-mer frequency, TF over GST control) | 1.26 fold enrichment (6-mer frequency, TF over GST control) | 1.15 fold enrichment (6-mer frequency, TF over GST control) | 1.11 fold enrichment (6-mer frequency, TF over GST control) | 1.24 fold enrichment (6-mer frequency, TF over GST control) | 1.06 fold enrichment (6-mer frequency, TF over GST control) | 1.2 fold enrichment (6-mer frequency, TF over GST control) | 1.21 fold enrichment (6-mer frequency, TF over GST control) | 1.12 fold enrichment (6-mer frequency, TF over GST control) | 1.14 fold enrichment (6-mer frequency, TF over GST control) | 1.09 fold enrichment (6-mer frequency, TF over GST control) | 1.07 fold enrichment (6-mer frequency, TF over GST control) | –
2 | ATGTTG | 1.21 fold enrichment (6-mer frequency, TF over GST control) | 1.3 fold enrichment (6-mer frequency, TF over GST control) | 1.1 fold enrichment (6-mer frequency, TF over GST control) | 1.2 fold enrichment (6-mer frequency, TF over GST control) | 1.25 fold enrichment (6-mer frequency, TF over GST control) | 1.11 fold enrichment (6-mer frequency, TF over GST control) | 1.32 fold enrichment (6-mer frequency, TF over GST control) | 1.24 fold enrichment (6-mer frequency, TF over GST control) | 1.23 fold enrichment (6-mer frequency, TF over GST control) | 1.22 fold enrichment (6-mer frequency, TF over GST control) | 1.31 fold enrichment (6-mer frequency, TF over GST control) | 1.43 fold enrichment (6-mer frequency, TF over GST control) | 1.15 fold enrichment (6-mer frequency, TF over GST control) | 1.33 fold enrichment (6-mer frequency, TF over GST control) | 1.22 fold enrichment (6-mer frequency, TF over GST control) | 1.04 fold enrichment (6-mer frequency, TF over GST control)
